According to PubChem BioAssay:
Where “and” joins values, the source holds several entries; their conditions need not be identical. Identical values can stand only once. For part of these data: Potency and affinity values are given separately. Calls of active or inactive are those of the source. Rule as the data show it, unless noted: active = parasite load remaining mostly below about 12% (no sharp cut-off); inactive = mostly above about 10%.

Columns and labels:
[1] = polyglutamine-triggered caspase-3 activation inhibitors, cell-based (AID 1583); details: polyglutamine-induced caspase-3 activation, cell assay; stronger effect = higher value;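 tested at 10 µM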
[2] = suppressors of polyQ aggregation in yeast, 75Q-TubU reporter (AID 1593); details: Yeast 75Q polyglutamine aggregation reporter
[3] = rescue of polyQ-huntingtin neuronal dysfunction in worms, whole organism, C. elegans mechanosensory neurons, N-terminal huntingtin (AID 1599); details: touch response, stronger effect = higher value
[4] = inhibitors of mitochondrial cytochrome c release, biochemical, purified mitochondria (AID 1603); details: stronger effect = lower value;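 also: mouse liver mitochondria challenged with calcium chloride; signal normalized to the plate average as 100%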
[5] = inhibitors of polyQ protein aggregation (AID 1604); details: polyglutamine-induced protein aggregation inhibition assay; stronger effect = higher value; tested at 2.5 µM
[6] = enhancers of glutamate uptake in motor neurons, MN-1 cell line (AID 1612); details: MN-1 motor neuron cells, stronger effect = higher value;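 also: tested at 1 µM final; 0% = mean of DMSO vehicle wells on each plate; positive means more glutamate uptake than control and negative means less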
[7] = reducers of polyQ inclusions in PC12 cells, cell-based, NGF-treated PC12, GFPQ80 (AID 1614); details: PC12 NGF-treated GFP-polyQ80 inclusion reduction;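 also: lower means fewer inclusions and 0 means no inclusions at all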
[8] = suppressors of polyglutamine aggregation in yeast, 75Q-TubH (AID 1616); details: S. cerevisiae 75Q-TubH polyglutamine aggregation suppression; stronger effect = higher value
[9] = liver-stage malaria parasite growth inhibition, primary screen, cell-based, HepG2, luciferase luminescence, HepG2 viability (AID 624349);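 also: 100% = mean of DMSO negative control wells on the same plate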; details: P. berghei liver stage in HepG2, luciferase luminescence, concentration not given here; parasite load remaining: stronger effect = lower value; viability: measured here: HepG2 viability without parasites
[10] = differential killing of epithelial or mesenchymal cells, primary screen, imaging, PC-3E GFP, TEM4-18 mCherry, co-culture (AID 1345086;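 active = compounds killing one labelled cell type while sparing the other, by normalised counts and ratio limits, not self-fluorescent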;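 as to all read-outs here: cells exposed to compound for 72 h before imaging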;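 as to red/green cell ratio (normalised): normalised mesenchymal count divided by normalised epithelial count so high means epithelial killing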); details: imaging cell counts, at 1 µM; for red/green cell ratio (normalised): actives lie on both sides, counts scaled to control wells, 1 = unselective
[11] = sensitizers of A549 cells to miR-34 induction, primary screen, imaging, A549 dox-inducible miR-34, nuclei and caspase counts (AID 1347080;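 active = compounds whose cell count with miR-34 switched on is under 0.7 times the count with it off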); details: A549 miR-34 inducible, Hoechst nuclei count, 48 h
[12] = biological target: Mitogen-activated protein kinase 7 (Homo sapiens) (UniProt Q13164); assay: ERK5 transactivation activators in reporter cells, primary screen, cell-based, HTS (AID 1508626;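 active = luciferase signal above three times the same-plate solvent-only control wells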;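 also: luciferase driven by Gal4-ERK5 fusion binding five Gal4 sites before minimal TATA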); details: HeLa Gal4-ERK5 transactivation, 18 h, at 5 µM, stronger effect = higher value
[13] = biological target: NAD(+) hydrolase SARM1 (Homo sapiens) (UniProt Q6SZW1); assay: SARM1 TIR NADase inhibitors, cell lysate, NAD-Glo luminescence (AID 1508614;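 active = compound whose remaining NAD level is above about 45 nM, limit read from the data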;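 also: higher remaining NAD means stronger inhibition of SARM1 NADase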); details: SAM-TIR HEK293T lysate NADase, at 1 µM, stronger effect = higher value
[14] = measured here: epithelial PC-3E GFP cell survival
[15] = measured here: mesenchymal TEM4-18 mCherry cell survival
[16] = stronger effect = lower value, cell number ratio, induced over uninduced
[17] = measured here: relative caspase fold change +Dox/-Dox
[18] = measured here: total cells with miR-34 induction, stronger effect = lower value
[19] = measured here: total cells without miR-34 induction

Sequence of Mitogen-activated protein kinase 7 (Homo sapiens) (Q13164 whole entry, looked up, the tested form may be a part): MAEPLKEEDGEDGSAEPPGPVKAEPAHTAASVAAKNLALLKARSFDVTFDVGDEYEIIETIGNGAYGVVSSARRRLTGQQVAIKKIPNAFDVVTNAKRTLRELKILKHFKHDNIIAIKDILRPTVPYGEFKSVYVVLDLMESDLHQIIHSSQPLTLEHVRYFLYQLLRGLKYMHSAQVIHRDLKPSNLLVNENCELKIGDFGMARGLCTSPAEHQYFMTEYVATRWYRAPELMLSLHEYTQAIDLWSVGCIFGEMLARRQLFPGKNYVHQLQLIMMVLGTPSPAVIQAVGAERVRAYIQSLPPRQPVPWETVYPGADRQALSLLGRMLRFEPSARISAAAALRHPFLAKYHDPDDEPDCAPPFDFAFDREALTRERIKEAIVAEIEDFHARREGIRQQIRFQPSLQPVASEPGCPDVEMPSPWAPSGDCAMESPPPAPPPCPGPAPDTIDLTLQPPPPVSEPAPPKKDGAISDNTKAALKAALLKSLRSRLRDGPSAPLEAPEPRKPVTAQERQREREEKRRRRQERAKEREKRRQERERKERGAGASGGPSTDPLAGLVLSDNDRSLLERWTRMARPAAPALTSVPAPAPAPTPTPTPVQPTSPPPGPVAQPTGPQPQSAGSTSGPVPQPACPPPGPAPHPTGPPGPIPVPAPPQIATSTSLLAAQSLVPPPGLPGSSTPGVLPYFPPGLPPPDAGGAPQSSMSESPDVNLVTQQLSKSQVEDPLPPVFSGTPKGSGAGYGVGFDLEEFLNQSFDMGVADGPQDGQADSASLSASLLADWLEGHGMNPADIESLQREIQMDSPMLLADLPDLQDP
Sequence of NAD(+) hydrolase SARM1 (Homo sapiens) (Q6SZW1 whole entry, looked up): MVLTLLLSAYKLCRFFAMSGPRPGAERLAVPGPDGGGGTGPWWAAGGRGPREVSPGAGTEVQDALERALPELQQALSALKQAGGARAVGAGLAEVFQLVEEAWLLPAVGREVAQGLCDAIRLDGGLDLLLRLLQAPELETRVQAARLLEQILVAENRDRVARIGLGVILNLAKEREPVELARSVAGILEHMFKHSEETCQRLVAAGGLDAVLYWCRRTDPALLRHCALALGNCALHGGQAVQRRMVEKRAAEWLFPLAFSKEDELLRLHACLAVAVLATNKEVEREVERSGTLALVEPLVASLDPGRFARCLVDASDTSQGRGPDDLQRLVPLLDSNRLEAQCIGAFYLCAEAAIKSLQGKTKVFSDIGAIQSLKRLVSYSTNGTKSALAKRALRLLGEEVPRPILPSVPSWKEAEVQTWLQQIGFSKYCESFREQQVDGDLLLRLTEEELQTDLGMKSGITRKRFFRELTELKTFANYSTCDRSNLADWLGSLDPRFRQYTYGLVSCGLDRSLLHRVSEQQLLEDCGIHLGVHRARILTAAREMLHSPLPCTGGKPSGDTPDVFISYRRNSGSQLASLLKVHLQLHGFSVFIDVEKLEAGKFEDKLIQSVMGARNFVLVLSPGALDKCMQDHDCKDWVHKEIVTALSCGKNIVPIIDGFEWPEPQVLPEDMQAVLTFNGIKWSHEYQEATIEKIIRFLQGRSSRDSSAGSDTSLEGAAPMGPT

Row | Structure (SMILES) | inhibition [1] | score [2] | rescue above control [3] | cytochrome c release ratio [4] | inhibition of aggregation [5] | glutamate uptake change [6] | inclusion score [7] | aggregation suppression score [8] | parasite load remaining [9] | viability [9] | red/green cell ratio (normalised) [10] | normalised cell number [10, 14] | normalised cell number [10, 15] | fold change [11, 16] | fold change [11, 17] | cell count [11, 18] | cell count [11, 19] | luciferase signal [12] | remaining NAD [13]
1 | C[C@@H]1CC2C3C[C@H](F)C4=CC(=O)C=C[C@]4(C)[C@@]3(F)[C@@H](O)C[C@]2(C)[C@@]1(O)C(=O)COC(=O)C(C)(C)C (stereo partly specified) | -23.2% | 1.34 | 16 | 0.82 | 39.8% | 27.8% | 2 | 1.12 | 119% (inactive) and 74% (inactive) | 76.5% and 90.1% | 1.34 (inactive) | 1 | 1.35 | 0.838 (inactive) | 1.19 | 6940 | 8290 | 20 AU (inactive) | –
2 | C[C@@H]1O[C@@H](OC[C@H]2OC(Oc3c(-c4ccc(O)c(O)c4)oc4cc(O)cc(O)c4c3=O)[C@H](O)[C@@H](O)[C@@H]2O)[C@H](O)[C@H](O)[C@H]1O (stereo partly specified) | – | – | – | – | – | – | – | – | 80% (inactive) | 104% | 1.05 (inactive) | 0.95 | 0.99 | 0.911 (inactive) | 2.84 | 11500 | 12600 | 56 AU (inactive) | –
3 | C=COCC(F)(F)F | – | – | – | – | – | – | – | – | – | – | 0.85 (inactive) | 1.12 | 0.96 | 0.911 (inactive) | 0.971 | 9000 | 9870 | – | 10 nM (inactive)
4 | CC1(C)O[C@@H]2CC3C4C[C@H](F)C5=CC(=O)C=CC5(C)C4C(O)CC3(C)[C@]2(C(=O)CO)O1 (stereo partly specified) | 7.08% | 1.24 | 14.2 | 1.01 | 73% | 41.4% | 2 | 0.735 | 131% (inactive) and 75.5% (inactive) | 60.7% and 91.7% | 1.23 (inactive) | 1.12 | 1.38 | 0.878 (inactive) | 1.79 | 7120 | 8110 | – | –
5 | FC(F)(F)C(Cl)Br (stereo unspecified) | – | – | – | – | – | – | – | – | 24% (inactive) | 94.8% | 0.84 (inactive) | 1.13 | 0.95 | 0.974 (inactive) | 2.12 | 12500 | 12900 | 40 AU (inactive) | 10 nM (inactive)
6 | FC(F)(Cl)C(F)(F)Cl | – | – | – | – | – | – | – | – | – | – | 1.02 (inactive) | 0.91 | 0.93 | 0.926 (inactive) | 0.734 | 9510 | 10300 | – | 10 nM (inactive)
7 | C[C@]12C=CC(=O)C=C1CCC1C2[C@@H](O)C[C@@]2(C)C1CC[C@]2(O)C(=O)CO (stereo partly specified) | 12% | 1.21 | 1.9 | 1.29 | 70.5% | 9.97% | 2 | 1.27 | 115% (inactive) and 54.5% (inactive) | 73.3% and 82.9% | 1.37 (inactive) | 1.03 | 1.41 | 0.848 (inactive) | 2.13 | 6630 | 7820 | – | –
8 | CC(=O)Oc1c(C)cccc1C(=O)O | – | – | – | – | – | – | – | – | – | – | 0.87 (inactive) | 1.16 | 1 | 0.895 (inactive) | 0.783 | 8780 | 9810 | 56 AU (inactive) | 10 nM (inactive)
9 | CN[C@@H]1[C@H](OC2[C@H](O[C@H]3[C@H](O)[C@@H](O)[C@H](N=C(N)N)[C@@H](O)[C@@H]3N=C(N)N)O[C@@H](C)[C@]2(O)C=O)O[C@@H](CO)[C@H](O)[C@H]1O (stereo partly specified) | 11% | 1.53 | 0.21 | 1.12 | 65.1% | 10.8% | 1.5 | 1.33 | 83% (inactive) and 43.9% (inactive) | 71.2% and 98.6% | 1.2 (inactive) | 1.02 | 1.22 | 0.885 (inactive) | 2.64 | 11600 | 13100 | – | –
10 | O=C(CNC(=O)c1ccc(Cl)cc1)NO | – | – | – | – | – | – | – | – | 45.5% (inactive) | 106% | 0.95 (inactive) | 1.13 | 1.08 | 0.961 (inactive) | 3.28 | 12100 | 12600 | 60 AU (inactive) | 10 nM (inactive)
